VACV Venus inh – qHTS for Stage-Specific Inhibitors of Vaccinia Orthopoxvirus: Venus Reporter Primary qHTS. 0.46% of 330,000 active. Vaccinia virus Venus reporter expression, fluorescence. Potency, µM (doses to about 36.5 µM), usual class: inhibitors. AID 720580, 2013; calls by dose curve; tested in A549 cells; also: nearly all actives have a fitted effect of over 30% in size
VACV mCherry inh – qHTS for Stage-Specific Inhibitors of Vaccinia Orthopoxvirus: mCherry Reporter Primary qHTS. 0.63% of 310,000 active. Vaccinia virus mCherry reporter infection, fluorescence. Potency, µM (top dose mostly 36.5 µM), usual class: inhibitors. AID 720579, 2013; calls by dose curve; tested in A549 cells; also: nearly all actives have a fitted effect of over 35% in size
HCMV inh – qHTS Assay for inhibitors of the human cytomegalovirus (HCMV) | HFF cells, HCMV-luciferase reporter, 72 h; hits give low values | activity change, negative = inhibition, % at 57.5 µM | 4.5% of 410,000 active | AID 1259415, 2018; in the data active = activity change below about -60%; inconclusive = no clear call, values can overlap the other calls; inactive = above about -39%
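Inhibition of viral replication was scored as loss of reporter luminescence in HFFs infected with HCMV-luciferase (MOI 1 PFU/cell) for 72 h; compounds tested at 2 doses, normalized to buffer and Salinomycin controls.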
Sm TGR block – qHTS Assay for the Inhibitors of Schistosoma Mansoni Peroxiredoxins; 3% of 360,000 active; AID 485364, 2010; Schistosoma mansoni thioredoxin glutathione reductase (TGR), Q962Y6; Potency, µM (highest dose often 114 µM), hits mostly inhibitors; purified TGR, DTNB reduction, TNB absorbance 405 nm; also: nearly all actives have a fitted effect of over 60% in size
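Kinetic colorimetric format: TGR-catalysed, NADPH-driven DTNB reduction monitored via TNB absorbance. Enzyme dispensed at 20 nM; compound exposure 15 min at room temperature before reaction start.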
HCV inh – qHTS Assay for Inhibitors of Hepatitis C Virus (HCV); Potency, µM (highest dose often 41.8 µM), usual class: inhibitors; AID 651820, 2012; 3.4% of 340,000 active; Huh7.5.1 HCVcc-Cre infection, luciferase reporter, 44 h
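Compounds are dispensed onto cells plated 4 h earlier at 1,000 per well, with HCVcc-Cre virus (about 0.5 moi) added next. Following 44 h of culture, luminescent signal is measured for 15 sec after 15 min with substrate at room temperature.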
FMDV antiviral – High Throughput Screening for Foot and Mouth Disease Virus Antivirals; AID 1159524, 2015; 1.2% of 410,000 active; Potency, µM (top dose mostly 57.9 µM), usual class: inhibitors; FMDV antiviral cell-based qHTS; calls by dose curve; tested in HEK293T cells; also: read-out not given here; nearly all actives have a fitted effect of over 45% in size
Hits are given with their value; n = inactive; u = inconclusive; x = no result given; [ ] = dose if it differs, or a comment. In the library only some 9.3% were active in any assay of this set; here they are far more common. Unless noted, calls follow the shape of the dose curve; as a rule, active = well fitted curve in the direction sought with a large enough effect; inconclusive = small, poorly fitted or top-dose-only effect, or another doubt; inactive = no such curve, though single readings can be large; an effect the other way counts as inactive or inconclusive.

SMILES	VACV Venus inh	VACV mCherry inh	HCMV inh	Sm TGR block	HCV inh	FMDV antiviral
O=C(NCC1COc2ccccc2O1)c1ccc(Cl)c(S(=O)(=O)N2CCOCC2)c1 (stereo unspecified)	x	x	u	n	u	u
COc1ccc(Oc2cn[nH]c2-c2ccc(O)cc2O)cc1	n	x	n	n	n	u
O=C(N/N=C/c1cc(Br)ccc1O)c1cccc(N2CCCC2=O)c1	u	7.9µM	n	n	u	n
Cc1cc(CNC(=O)COc2ccccc2F)c2ccccc2n1	x	x	u	n	25.1µM	n
Nc1ccc(Br)cc1C(=O)c1ccccc1	x	x	n	n	n	n
Cc1ccc2[nH]c(=O)c(CN(CCCN(C)C)C(=O)Nc3ccc(Cl)cc3)cc2c1	x	x	n	n	10µM	n
COc1cccc(/C=N/NC(=O)c2cccc(N3CCCC3=O)c2)c1	n	n	n	n	u	n
Cc1ccc2nc(C)cc(NCCO)c2c1	n	x	n	n	n	n
CCc1cccc(CC)c1NC(=O)CSc1nc2ccc(N3C(=O)C4C5C=CC(C5)C4C3=O)cc2s1 (stereo unspecified)	u	u	u	u	11µM	u
Cc1ccc(C2=NC(C)(C)N=C2SCC(=O)Nc2ccc(Cl)cc2)cc1	u	u	n	u	u	32µM
COc1ccc(NC(=O)C2CCCN(S(C)(=O)=O)C2)cc1 (stereo unspecified)	n	n	n	n	n	n
COc1cccc(C2=NO[C@@H]3C(=O)N(Cc4ccccc4)C(=O)[C@H]23)c1OC	x	x	n	50µM	n	n
CC(=O)Nc1ccc2c(c1)Cc1cc(N3C(=O)C=CC3=O)ccc1-2	n	n	-66	x	n	n
Cc1cc(C(=O)COC(=O)CNC(=O)c2ccccc2)c(C)n1CC1CCCO1 (stereo unspecified)	n	n	n	n	n	15.8µM
Cc1ccc(NC(=O)C[n+]2cc(-c3ccc(C)cc3)n3c2CCC3)cc1	n	n	n	n	u	n
Cc1cc(C)c2c(CN3CCC(C)CC3)cc(=O)oc2c1	n	n	n	n	n	n
CC(C)CCCCCCNC(=S)Nc1ccc(S(=O)(=O)N2CCOCC2)cc1	u	u	-84.9	n	u	n
Cc1ccc(Cl)cc1NC(=S)N(CCCN1CCN(C)CC1)Cc1cccs1	n	n	n	n	6.3µM	n
O=[N+]([O-])c1cc2c(ccc3occc32)o1	x	x	-73	x	x	x
N#Cc1sc2nc(C3CC3)cc(-c3ccc(Cl)cc3)c2c1N	14µM	4.5µM	n	n	u	u
Cc1ccccc1NC(=S)NC(=O)C1CCCCC1	x	x	n	14.1µM	n	n
Cc1cc(C)n(CCNC(=O)CC2C(=O)NCCN2Cc2ccccc2C(F)(F)F)n1 (stereo unspecified)	n	n	n	35µM	n	n
COCCn1c(C)c(C)c2c(NCCc3ccccc3)ncnc21	x	x	-99	n	u	u
CC(Oc1cccc2c1OC(C)(C)C2)C(=O)O (stereo unspecified)	n	x	n	n	n	n
COc1ccc(-c2cc(C(=O)Nc3ccc(S(=O)(=O)Nc4ncccn4)cc3)c3ccccc3n2)cc1	x	x	n	n	n	n
SMILES	VACV Venus inh	VACV mCherry inh	HCMV inh	Sm TGR block	HCV inh	FMDV antiviral
COc1ccc(NN=Nc2ccc([N+](=O)[O-])cc2)cc1	n	n	n	n	n	n
CSc1cccc(NC(=O)CSc2ncccc2C(=O)Oc2cccc([N+](=O)[O-])c2)c1	n	n	n	n	n	n
CCOC(=O)N1CCC(NC(=O)CS(=O)(=O)Cc2nc(-c3cccc(Cl)c3)oc2C)CC1	x	x	-60.4	35.5µM	u	n
O=C(Nc1n[nH]c(C(F)(F)F)n1)C1CC1	n	n	n	n	n	n
COC(=O)c1ccc(Cl)c(NC(=O)Cc2ccccc2[N+](=O)[O-])c1	n	n	-72	n	n	n
CN(C)c1ccc([C@@H]2[C@@H]([N+](=O)[O-])[C@H]3C=Cc4ccccc4N3[C@H]2C(=O)c2ccc(Cl)cc2)cc1	n	n	-67	45µM	u	n
Cc1ccc(Cn2c(SCc3cccnc3)nc3c2c(=O)n(C)c(=O)n3C)cc1	n	n	n	n	u	x
COc1cccc(NC(=O)CN(C)C(=O)c2cc(-c3ccc(C)o3)nc3ccccc23)c1	x	x	n	14µM	u	n
COc1cc(CCC(C)=O)ccc1OC(=O)c1c(F)cccc1Cl	n[7.34 µM]	n[7.34 µM]	n	n	11.2µM	n
O=C(COc1cccc(Cl)c1)Nc1ccc2c(c1)CCC2	n	n	-66	n	u	n
CCOC(=O)c1ccc(Oc2cn[nH]c2-c2ccc(O)cc2O)cc1	x	x	u	n	u	n
CC1(NC(=O)Cc2ccc(S(=O)(=O)N3CCOCC3)s2)CCS(=O)(=O)C1 (stereo unspecified)	n	n	n	n	n	n
CC(=O)c1ccc(C(=O)N(CCCN(C)C)c2nc3c(C)c(C)ccc3s2)cc1	n	n	n	n	x	n
O=C(COCCOCC(=O)N(c1ccccn1)C1CCCCC1)N(c1ccccn1)C1CCCCC1	n	x	n	n	n	n
C[C@@H]1CN([C@H](C)CO)C(=O)CCCn2nncc2CO[C@H]1CN(C)Cc1ccccc1C(=O)O	n	n	n	x	x	n
COC(=O)C1=C(N)Oc2cc(C)n(CC3CCCO3)c(=O)c2C1c1ccccc1OC (stereo unspecified)	n	x	n	n	n	n
O=C(C[C@H]1C[C@H](C(=O)N2CCCCC2)[C@@]2(CCc3ccccc3)c3[nH]c4cc(-c5ccco5)ccc4c3CCN2C1=O)NCCN1CCOCC1	10µM	u	-101	x	u	n
CSc1sc(C)cc1C1C(C#N)=C(N)N(c2cccnc2)C2=C1C(=O)CC(C)(C)C2 (stereo unspecified)	n	x	n	n	n	n
CCOC(=O)c1cccc(NC(=O)Nc2cc(OC)ccc2OC)c1	u	n	u	n	16µM	u
CCC(=O)N1CCN(c2cc3c(cc2F)c(=O)c(C(=O)O)cn3CC)CC1	n	n	n	x	n	n
N#CN=c1snc(-c2ccccc2)n1-c1ccc(Cl)cc1	3.5µM	5.6µM	x	x	x	x
CN(C)S(=O)(=O)c1ccc(C(=O)NCCS(=O)(=O)N2CCN(c3ccc(F)cc3)CC2)cc1	n	n	n	n	n	n
CSc1ccc(CN2CCC2(C)C(=O)NC2CCN(Cc3ccccc3)CC2)cc1 (stereo unspecified)	n	n	n	x	x	n
O=C(CCC(=O)CCN1CCCCC1)CCN1CCCCC1	n	n	n	n	n	n
CCOC(=O)c1cc(C)n(CC2CCC(C(=O)Nc3ccc(Cl)cc3)CC2)c1C (stereo unspecified)	n[7.34 µM]	n[7.34 µM]	-80	n	x	u

Screening data deposited in PubChem by National Center for Advancing Translational Sciences (NCATS).
